Laboratory results as given in PubChem BioAssay AID1159580 (chemical genetic matrix, 2015).
Out of some 5,500 compounds screened, about 2,000 (36%) were called active. Not shown: some 18% with an inconclusive outcome. No stated cut-off is given here; in the data, active means normalized growth mostly below about 0.91 (no sharp cut-off); inconclusive means no clear call, values can overlap the other calls; inactive means mostly above about 0.92. Some of the results follow.

Experiment: chemical genetic growth profiling, strain panel (AID 1159580);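 further: tested at 20 µM; growth read once vehicle control cultures reached saturation at 30 °C; 1 = growth at the plate median or of vehicle wells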
Conditions: growth OD

Measured: normalized growth

COc1ccc2c(c1)OC1(O)COc3cc(OC)c(OC)cc3C1=C2 (configuration not stated)
inactive: S. cerevisiae deletion strains, locus YJR075W, strain HOC1, stronger effect = lower value 0.956 | S. cerevisiae deletion strains, locus YKL009W, strain mrt4, stronger effect = lower value 0.965 | S. cerevisiae deletion strains, locus YKL068W, stronger effect = lower value 0.99 | S. cerevisiae deletion strains, locus YKL085W, strain MDH1 (second series), stronger effect = lower value 0.98 | S. cerevisiae deletion strains, locus YKL085W, strain MDH1, stronger effect = lower value 0.98 | S. cerevisiae deletion strains, locus YKL160W, strain elf1, stronger effect = lower value 1 | S. cerevisiae deletion strains, locus YKL190W, strain CNB1, stronger effect = lower value 1.01 | S. cerevisiae deletion strains, locus YKR001C, strain vps1, stronger effect = lower value 0.949 | S. cerevisiae deletion strains, locus YKR026C, strain gcn3, stronger effect = lower value 0.974 | S. cerevisiae deletion strains, locus YKR091W, strain srl3, stronger effect = lower value 0.979 | S. cerevisiae deletion strains, locus YLL001W, strain dnm1, stronger effect = lower value 0.944 | S. cerevisiae deletion strains, locus YLL026W, stronger effect = lower value 0.985 | S. cerevisiae deletion strains, locus YLL041C, strain sdh2, stronger effect = lower value 0.987 | S. cerevisiae deletion strains, locus YLR027C, strain aat2, stronger effect = lower value 0.985 | S. cerevisiae deletion strains, locus YLR039C, strain RIC1, stronger effect = lower value 0.974 | S. cerevisiae deletion strains, locus YLR058C, strain SHM2, stronger effect = lower value 1 | S. cerevisiae deletion strains, locus YLR102C, strain apc9, stronger effect = lower value 0.99 | S. cerevisiae deletion strains, locus YLR113W, strain HOG1, stronger effect = lower value 0.939 | S. cerevisiae deletion strains, locus YLR221C, strain rsa3, stronger effect = lower value 0.96 | S. cerevisiae deletion strains, locus YLR258W, strain gsy2, stronger effect = lower value 0.986 | S. cerevisiae deletion strains, locus YLR262C, strain YPT6 (second series), stronger effect = lower value 0.926 | S. cerevisiae deletion strains, locus YLR262C, strain YPT6, stronger effect = lower value 0.961 | S. cerevisiae deletion strains, locus YLR268W, strain sec22, stronger effect = lower value 0.96 | S. cerevisiae deletion strains, locus YLR320W, strain mms22, stronger effect = lower value 0.925 | S. cerevisiae deletion strains, locus YLR330W, strain CHS5, stronger effect = lower value 0.997 | S. cerevisiae deletion strains, locus YLR342W, strain FKS1 (second series), stronger effect = lower value 0.91 | S. cerevisiae deletion strains, locus YLR342W, strain FKS1, stronger effect = lower value 0.976 | S. cerevisiae deletion strains, locus YLR357W, strain rsc2, stronger effect = lower value 0.983 | S. cerevisiae deletion strains, locus YLR370C, strain arc18, stronger effect = lower value 0.985 | S. cerevisiae deletion strains, locus YLR371W, strain rom2, stronger effect = lower value 0.99 | S. cerevisiae deletion strains, locus YLR384C, strain iki3, stronger effect = lower value 0.985 | S. cerevisiae deletion strains, locus YLR418C, strain cdc73, stronger effect = lower value 0.955 | S. cerevisiae deletion strains, locus YML016C, strain PPZ1, stronger effect = lower value 1.01 | S. cerevisiae deletion strains, locus YML032C, strain rad52, stronger effect = lower value 0.957 | S. cerevisiae deletion strains, locus YML120C, strain ndi1, stronger effect = lower value 0.989 | S. cerevisiae deletion strains, locus YML124C, strain tub3, stronger effect = lower value 0.986 | S. cerevisiae deletion strains, locus YMR058W, strain fet3, stronger effect = lower value 0.978 | S. cerevisiae deletion strains, locus YMR078C, strain ctf18, stronger effect = lower value 0.98 | S. cerevisiae deletion strains, locus YMR125W, strain sto1, stronger effect = lower value 0.985 | S. cerevisiae deletion strains, locus YMR129W, stronger effect = lower value 0.977 | S. cerevisiae deletion strains, locus YMR205C, strain PFK2, stronger effect = lower value 0.954 | S. cerevisiae deletion strains, locus YMR223W, strain ubp8, stronger effect = lower value 0.951 | S. cerevisiae deletion strains, locus YMR231W, strain pep5, stronger effect = lower value 0.983 | S. cerevisiae deletion strains, locus YMR263W, strain SAP30, stronger effect = lower value 1.01 | S. cerevisiae deletion strains, locus YMR307W, strain GAS1, stronger effect = lower value 0.984 | S. cerevisiae deletion strains, locus YNL067W, strain RPL9B, stronger effect = lower value 0.998 | S. cerevisiae deletion strains, locus YNL071W, strain lat1, stronger effect = lower value 0.945 | S. cerevisiae deletion strains, locus YNL128W, strain TEP1, stronger effect = lower value 1.02 | S. cerevisiae deletion strains, locus YNL153C, strain GIM3, stronger effect = lower value 1.03 | S. cerevisiae deletion strains, locus YNL183C, strain NPR1, stronger effect = lower value 0.892 | S. cerevisiae deletion strains, locus YNL209W, strain ssb2, stronger effect = lower value 0.993 | S. cerevisiae deletion strains, locus YNL233W, strain BNI4, stronger effect = lower value 0.971 | S. cerevisiae deletion strains, locus YNL248C, strain rpa49, stronger effect = lower value 0.996 | S. cerevisiae deletion strains, locus YNL250W, strain rad50, stronger effect = lower value 0.998 | S. cerevisiae deletion strains, locus YNL271C, strain bni1, stronger effect = lower value 0.98 | S. cerevisiae deletion strains, locus YNL298W, strain CLA4, stronger effect = lower value 0.98 | S. cerevisiae deletion strains, locus YNL322C, strain KRE1 (second series), stronger effect = lower value 0.991 | S. cerevisiae deletion strains, locus YNL322C, strain KRE1, stronger effect = lower value 1 | S. cerevisiae deletion strains, locus YNR049C, strain mso1, stronger effect = lower value 0.992 | S. cerevisiae deletion strains, locus YNR052C, strain pop2, stronger effect = lower value 0.98 | S. cerevisiae deletion strains, locus YOL006C, strain TOP1, stronger effect = lower value 0.945 | S. cerevisiae deletion strains, locus YOL012C, strain htz1 0.969 | S. cerevisiae deletion strains, locus YOL147C, strain pex11, stronger effect = lower value 0.986 | S. cerevisiae deletion strains, locus YOR001W, strain rrp6, stronger effect = lower value 0.915 | S. cerevisiae deletion strains, locus YOR061W, strain CKA2, stronger effect = lower value 1.01 | S. cerevisiae deletion strains, locus YOR069W, strain VPS5, stronger effect = lower value 1.01 | S. cerevisiae deletion strains, locus YOR070C, strain gyp1, stronger effect = lower value 0.985 | S. cerevisiae deletion strains, locus YOR080W, strain dia2, stronger effect = lower value 0.97 | S. cerevisiae deletion strains, locus YOR083W, strain WHI5, stronger effect = lower value 0.982 | S. cerevisiae deletion strains, locus YOR106W, strain vam3, stronger effect = lower value 0.995 | S. cerevisiae deletion strains, locus YOR136W, strain idh2, stronger effect = lower value 0.975 | S. cerevisiae deletion strains, locus YOR144C, strain elg1, stronger effect = lower value 0.987 | S. cerevisiae deletion strains, locus YOR184W, strain ser1, stronger effect = lower value 0.899 | S. cerevisiae deletion strains, locus YOR231W, strain MKK1, stronger effect = lower value 0.92 | S. cerevisiae deletion strains, locus YOR265W, strain rbl2, stronger effect = lower value 0.982 | S. cerevisiae deletion strains, locus YOR270C, strain vph1, stronger effect = lower value 0.904 | S. cerevisiae deletion strains, locus YOR290C, strain snf2, stronger effect = lower value 0.998 | S. cerevisiae deletion strains, locus YOR316C, strain cot1, stronger effect = lower value 0.996 | S. cerevisiae deletion strains, locus YPL051W, strain arl3, stronger effect = lower value 0.949 | S. cerevisiae deletion strains, locus YPL055C, strain LGE1, stronger effect = lower value 1.02 | S. cerevisiae deletion strains, locus YPL078C, strain atp4, stronger effect = lower value 0.999 | S. cerevisiae deletion strains, locus YPL106C, strain sse1, stronger effect = lower value 0.991 | S. cerevisiae deletion strains, locus YPL240C, strain hsp82, stronger effect = lower value 0.988 | S. cerevisiae deletion strains, locus YPL241C, strain CIN2, stronger effect = lower value 1 | S. cerevisiae deletion strains, locus YPL256C, strain CLN2, stronger effect = lower value 0.902 | S. cerevisiae deletion strains, locus YPR119W, strain clb2, stronger effect = lower value 0.983 | S. cerevisiae deletion strains, locus YPR141C, strain kar3, stronger effect = lower value 0.994 | S. cerevisiae deletion strains, locus YPR163C, strain tif3, stronger effect = lower value 0.983 | S. cerevisiae deletion strains, locus YPR167C, strain met16, stronger effect = lower value 0.984 | S. cerevisiae deletion strains, strain wtn01, stronger effect = lower value 0.981 | S. cerevisiae strains, strain wild type, stronger effect = lower value 0.987
active: S. cerevisiae deletion strains, locus YNL307C, strain MCK1, stronger effect = lower value 0.848
